This assay concerns the target RUNX1 (Homo sapiens, UniProt Q01196 1-453). In words: custom PBM; custom protein-binding microarray; buffer, salt, pH and temperature not stated; high values mean tight binding. The conditions noted are these: dsDNA, one strand shown.

Sequence of RUNX1 (Q01196 whole entry): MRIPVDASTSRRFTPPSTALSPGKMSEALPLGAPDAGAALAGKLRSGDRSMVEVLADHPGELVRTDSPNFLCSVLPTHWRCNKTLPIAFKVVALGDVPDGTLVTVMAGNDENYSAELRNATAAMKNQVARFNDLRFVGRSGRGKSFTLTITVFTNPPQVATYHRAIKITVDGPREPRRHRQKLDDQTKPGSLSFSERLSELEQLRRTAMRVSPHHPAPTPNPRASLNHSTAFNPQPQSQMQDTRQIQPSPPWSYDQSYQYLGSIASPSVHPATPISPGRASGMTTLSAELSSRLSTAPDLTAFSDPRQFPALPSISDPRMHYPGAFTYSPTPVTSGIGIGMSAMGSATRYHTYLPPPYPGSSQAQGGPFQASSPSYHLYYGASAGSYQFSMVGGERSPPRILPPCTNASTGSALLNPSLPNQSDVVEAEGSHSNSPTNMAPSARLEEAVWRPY

As for “GCATACGGCTGACGTCAACCACATACGCACACATACACATACACACATACACATACGCAC”, the binding signal is 11 log fluorescence intensity.

On to “CGCGCACTGTGTGGTTGCGCACATACGCACACATACACATACACACATACACATACGCAC”, for which the binding signal is 11 log fluorescence intensity.

On to “GCGCACATTTCCCATAAATCATACACGCACACATACACATACACACATACACATACGCAC”, for which the binding signal is 11 log fluorescence intensity.

Consider “GCATACGGCTGACGTCATCCACATACGCACACATACACATACACACATACACATACGCAC”, for which the binding signal is 10.9 log fluorescence intensity.

Take “GCGCACATTTCACGTAAATCATACACGCACACATACACATACACACATACACATACGCAC”: the binding signal is 10.9 log fluorescence intensity.

Turning to “GCGCACATTTGCCGTAAATCATACACGCACACATACACATACACACATACACATACGCAC”, the binding signal was 10.9 log fluorescence intensity.

With “GCGCACATTTCCCGTAAAGCATACACGCACACATACACATACACACATACACATACGCAC”, the binding signal was 11 log fluorescence intensity.

Regarding “CGCGCACTCTGTGGTAGCGCACATACGCACACATACACATACACACATACACATACGCAC”, the binding signal was 11 log fluorescence intensity.

For the sequence “GCATACGGCTGACGTGAGCCACATACGCACACATACACATACACACATACACATACGCAC”, the binding signal is 10.9 log fluorescence intensity.

For “GCGCACATTTCCCGTATATCATACACGCACACATACACATACACACATACACATACGCAC”, the binding signal is 11 log fluorescence intensity.

As for “GCATACAGCTGACGTCAGCCACATACGCACACATACACATACACACATACACATACGCAC”, the binding signal was 11 log fluorescence intensity.

Consider “GCATACGGCTGACGTCGGCCACATACGCACACATACACATACACACATACACATACGCAC”, for which the binding signal is 11 log fluorescence intensity.

As to “CGCGCACTCTGTGGTTGCTCACATACGCACACATACACATACACACATACACATACGCAC”, the binding signal is 11.4 log fluorescence intensity.

In the case of “GCGCACATCTCCCGTAAATCATACACGCACACATACACATACACACATACACATACGCAC”, the binding signal was 10.9 log fluorescence intensity.

With “GCATACCGCTGACGTCAGCCACATACGCACACATACACATACACACATACACATACGCAC”, the binding signal was 10.9 log fluorescence intensity.

Take “CGCGCACTCTGTGGGTGCGCACATACGCACACATACACATACACACATACACATACGCAC”: the binding signal is 10.9 log fluorescence intensity.

With “GCATACGTCTGACGTCAGCCACATACGCACACATACACATACACACATACACATACGCAC”, the binding signal is 11 log fluorescence intensity.

In the case of “GCATACGGCTGACTTCAGCCACATACGCACACATACACATACACACATACACATACGCAC”, the binding signal was 10.9 log fluorescence intensity.

Regarding “CGCGCACTCTGTGCTTGCGCACATACGCACACATACACATACACACATACACATACGCAC”, the binding signal was 10.9 log fluorescence intensity.

Take “GCGCACATTTCTCGTAAATCATACACGCACACATACACATACACACATACACATACGCAC”: the binding signal is 10.9 log fluorescence intensity.

With “GCATACGGCTGAGGTCAGCCACATACGCACACATACACATACACACATACACATACGCAC”, the binding signal is 10.9 log fluorescence intensity.

For “GCATACGACTGACGTCAGCCACATACGCACACATACACATACACACATACACATACGCAC”, the binding signal was 11 log fluorescence intensity.

Turning to “GCATACGGCCGACGTCAGCCACATACGCACACATACACATACACACATACACATACGCAC”, the binding signal was 11 log fluorescence intensity.

With “GCGCACATTTCCAGTAAATCATACACGCACACATACACATACACACATACACATACGCAC”, the binding signal was 10.9 log fluorescence intensity.

As for “CGCGCACTCTGTGGTTACGCACATACGCACACATACACATACACACATACACATACGCAC”, the binding signal was 11.7 log fluorescence intensity.

Regarding “GCGCACATATCCCGTAAATCATACACGCACACATACACATACACACATACACATACGCAC”, the binding signal was 10.9 log fluorescence intensity.

As for “CGCGCACTTTGTGGTTGCGCACATACGCACACATACACATACACACATACACATACGCAC”, the binding signal is 11.6 log fluorescence intensity.

For the sequence “GCATACGGGTGACGTCAGCCACATACGCACACATACACATACACACATACACATACGCAC”, the binding signal was 10.9 log fluorescence intensity.

With “CGCGCACTCTGTGGTTGGGCACATACGCACACATACACATACACACATACACATACGCAC”, the binding signal was 11.6 log fluorescence intensity.

As to “CGCGCACCCTGTGGTTGCGCACATACGCACACATACACATACACACATACACATACGCAC”, the binding signal is 11.4 log fluorescence intensity.

Turning to “CGCGCACTCTGCGGTTGCGCACATACGCACACATACACATACACACATACACATACGCAC”, the binding signal was 12.8 log fluorescence intensity.

For the sequence “GCGCACATTTCCCGTAAACCATACACGCACACATACACATACACACATACACATACGCAC”, the binding signal is 11 log fluorescence intensity.

Regarding “GCGCACATTACCCGTAAATCATACACGCACACATACACATACACACATACACATACGCAC”, the binding signal was 10.9 log fluorescence intensity.

As for “CGCGCACTCTGGGGTTGCGCACATACGCACACATACACATACACACATACACATACGCAC”, the binding signal was 10.9 log fluorescence intensity.

Take “GCATACGGCTGGCGTCAGCCACATACGCACACATACACATACACACATACACATACGCAC”: the binding signal is 11 log fluorescence intensity.

For “GCATACGGCTGACGTAAGCCACATACGCACACATACACATACACACATACACATACGCAC”, the binding signal was 11 log fluorescence intensity.

With “GCGCACCTTTCCCGTAAATCATACACGCACACATACACATACACACATACACATACGCAC”, the binding signal is 10.9 log fluorescence intensity.

Take “CGCGCACTCTGTGGTTCCGCACATACGCACACATACACATACACACATACACATACGCAC”: the binding signal is 11.4 log fluorescence intensity.

As for “GCGCACATTTCCCGTAAATTATACACGCACACATACACATACACACATACACATACGCAC”, the binding signal was 10.9 log fluorescence intensity.

Take “CGCGCACTCGGTGGTTGCGCACATACGCACACATACACATACACACATACACATACGCAC”: the binding signal was 11 log fluorescence intensity.

As to “GCATACGGCTGACGTCAGCCACATACGCACACATACACATACACACATACACATACGCAC”, the binding signal is 11 log fluorescence intensity.

“GCGCACATTTCCTGTAAATCATACACGCACACATACACATACACACATACACATACGCAC”: the binding signal was 10.9 log fluorescence intensity.

For the sequence “CGCGCATTCTGTGGTTGCGCACATACGCACACATACACATACACACATACACATACGCAC”, the binding signal is 11.4 log fluorescence intensity.

On to “CGCGCAGTCTGTGGTTGCGCACATACGCACACATACACATACACACATACACATACGCAC”, for which the binding signal was 11.4 log fluorescence intensity.

Regarding “GCGCACATTTCCCGTAAATCATACACGCACACATACACATACACACATACACATACGCAC”, the binding signal was 11 log fluorescence intensity.

Regarding “GCATACGGCTGACGTCAGCAACATACGCACACATACACATACACACATACACATACGCAC”, the binding signal is 10.9 log fluorescence intensity.

For “CGCGCACTCTGTGGTCGCGCACATACGCACACATACACATACACACATACACATACGCAC”, the binding signal is 11.3 log fluorescence intensity.

In the case of “GCGCACATTTCCGGTAAATCATACACGCACACATACACATACACACATACACATACGCAC”, the binding signal is 11 log fluorescence intensity.

“GCGCACATTGCCCGTAAATCATACACGCACACATACACATACACACATACACATACGCAC”: the binding signal was 10.9 log fluorescence intensity.

Consider “CGCGCACTATGTGGTTGCGCACATACGCACACATACACATACACACATACACATACGCAC”, for which the binding signal is 11.3 log fluorescence intensity.

Take “GCATACGGCTGACCTCAGCCACATACGCACACATACACATACACACATACACATACGCAC”: the binding signal is 11 log fluorescence intensity.

On to “GCATACGGCTGACGTCCGCCACATACGCACACATACACATACACACATACACATACGCAC”, for which the binding signal was 10.9 log fluorescence intensity.

For “GCGCACATTTCCCCTAAATCATACACGCACACATACACATACACACATACACATACGCAC”, the binding signal is 10.9 log fluorescence intensity.

Regarding “CGCGCACTCTCTGGTTGCGCACATACGCACACATACACATACACACATACACATACGCAC”, the binding signal is 10.9 log fluorescence intensity.

As for “CGCGCACTCAGTGGTTGCGCACATACGCACACATACACATACACACATACACATACGCAC”, the binding signal was 11 log fluorescence intensity.

On to “GCGCACATTTCCCGTACATCATACACGCACACATACACATACACACATACACATACGCAC”, for which the binding signal is 11 log fluorescence intensity.

On to “CGCGCACTCTGTGTTTGCGCACATACGCACACATACACATACACACATACACATACGCAC”, for which the binding signal was 11 log fluorescence intensity.

For the sequence “GCATACGGCAGACGTCAGCCACATACGCACACATACACATACACACATACACATACGCAC”, the binding signal was 11 log fluorescence intensity.

With “GCATACGGTTGACGTCAGCCACATACGCACACATACACATACACACATACACATACGCAC”, the binding signal is 11 log fluorescence intensity.

On to “GCATACGGCGGACGTCAGCCACATACGCACACATACACATACACACATACACATACGCAC”, for which the binding signal was 11 log fluorescence intensity.

On to “GCGCACAGTTCCCGTAAATCATACACGCACACATACACATACACACATACACATACGCAC”, for which the binding signal was 10.9 log fluorescence intensity.

As for “GCATACGGCTGACGTCAGCTACATACGCACACATACACATACACACATACACATACGCAC”, the binding signal is 10.9 log fluorescence intensity.

Consider “CGCGCAATCTGTGGTTGCGCACATACGCACACATACACATACACACATACACATACGCAC”, for which the binding signal is 11.1 log fluorescence intensity.

With “CGCGCACTCTGTGGATGCGCACATACGCACACATACACATACACACATACACATACGCAC”, the binding signal was 10.9 log fluorescence intensity.

The record behind these values is publication PMC6602471.
